“And” between values parts separate entries of the source, which are not always exact repeats. Identical values can stand only once. About 83,000 compounds went through this panel and 20% of them were active in at least one assay; those are over-represented in the sample as a whole.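 Percent growth is the endpoint: 0 to 100 indicates growth inhibition (40 means 60% inhibition), 0 means no net growth, and negative values indicate cell death.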 Values without a mark were called inactive. The source made the active and inactive calls. The calls were made as follows: active = growth percent below 10; inactive = the rest.
system: HCC-2998 colon; test: NCI-60 one-dose screen, 48 h (100 = growth as untreated, 0 = no growth, -100 = all killed); conditions: 10 µM unless noted

Row | SMILES | growth
1 | CN1CCN(C(=O)Oc2cc3c(c4ccccc24)[C@H](CCl)CN3C(=O)c2cc3cc(OCCCN4CCC4)ccc3[nH]2)[C@H]2CSSC[C@H]21 | -47% (active)
2 | N#Cc1cc(-c2ccc3ncnc(N4CCc5cc(F)c(Cl)cc54)c3c2)cnc1N | 50.1%
3 | CC1=NN(C2=NC(=O)C(CC(=O)Nc3ccccc3C(F)(F)F)S2)C(c2ccc(N(C)C)cc2)C1 (stereo not drawn) | 66.2%
4 | O=C1Nc2ccccc2/C1=C/C(=O)c1cc2ccccc2oc1=O | 140%
5 | Cc1ccccc1NC(=O)c1cccc(NC(=O)CCl)c1 | 96.1%
6 | Cn1cc(-c2cc(N)n3nc(-c4c[nH]c5ccccc45)cc3n2)c2cc(Br)ccc21 | -77% (active)
7 | Nc1nc2cc(-c3ccc4ncnc(NCc5ccccc5)c4c3)ccc2o1 | 40.3%
8 | O=C(N/N=C/c1ccc(-c2cccc([N+](=O)[O-])c2)s1)c1[nH]c2ccc(Br)cc2c1-c1ccccc1 | 107%
9 | Cc1nc(Nc2ccccn2)sc1C1=NNC(c2ccccc2F)C1 (stereo not drawn) | 95.7%
10 | CC(C)(C)c1ccc(OCc2nc3ccccc3n2-c2cccc(N)c2)cc1 | 81.9% and 107%
11 | CC1=C(C(=O)OCc2ccccc2)C(c2cccc3ccccc23)n2c(nc3ccccc32)N1 (stereo not drawn) | 57%
12 | Cc1cc(=O)oc2cc(OCC(O)CNN3C(=O)c4cccc5c(N6CCN(C)CC6)ccc(c45)C3=O)ccc12 (stereo not drawn) | 101%
13 | CN(C)CCOc1ccc(C(=O)C2[C@H](c3ccc(Cl)cc3)[C@@H](c3ccccc3)NC23C(=O)Nc2ccc(Cl)cc23)cc1 (stereo partly drawn) | -91.8% (active)
